Bioassay records as filed in PubChem BioAssay.
USP30 inh: human USP30 deubiquitinase inhibition. purified USP30, Ub-rhodamine cleavage fluorescence. inhibition, % at 25 µM. actives 5.3% (n = 47,000)
OTUD3 block: blocks human OTUD3 ubiquitin-rhodamine cleavage; actives 0.7% (n = 47,000); AID 1645858; purified OTUD3, Ub-rhodamine fluorescence, 2 h; inhibition, % at 25 µM
USP28 inh: human USP28 deubiquitinase inhibition; Q96RU2; purified USP28, Ub-rhodamine cleavage fluorescence, 30 min; inhibition, % at 25 µM; actives 3% (n = 47,000); AID 1645857
USP10 inh: inhibitors of human USP10 deubiquitinase | Q14694 | purified USP10, Ub-rhodamine fluorescence, 60 min | inhibition, % at 20 µM | actives 1.1% (n = 47,000) | AID 1645856
USP8 block: human USP8 deubiquitinase inhibition | purified USP8, Ub-rhodamine cleavage fluorescence, 30 min | inhibition, % at 20 µM | P40818 | actives 4.2% (n = 47,000) | AID 1645853
USP17 inh: human USP17-like deubiquitinase inhibition | purified USP17, Ub-rhodamine cleavage fluorescence, 3 h | inhibition, % at 50 µM | actives 6.5% (n = 47,000)
Numbers without * were called inactive; i = inactive; / = no result shown. Compounds with a hit are over-represented: about 13% of the library has one in this group of screens. No stated cut-off is given here; in the data, active means inhibition above about 30%; inactive means the rest.

SMILES | USP30 inh | OTUD3 block | USP28 inh | USP10 inh | USP8 block | USP17 inh
Cc1ccc(NC(=O)c2cn(C)nc2S(=O)(=O)N2CCCCCC2)cc1F | -26 | -9 | -16 | -3 | -218 | -48
Cc1nnc(NC(=O)c2cn(-c3ccc(Br)cc3)nn2)s1 | 34* | 0 | 0 | 3 | -85 | 19
Cc1cc(Nc2cccc(C(=O)Nc3ccccc3)c2)n2nc(-c3cccnc3)nc2n1 | 21 | 15 | 9 | -1 | 16 | 28
COc1ccccc1CNC(=O)c1ccccc1OCc1ccccc1Cl | 32* | 30* | 29 | 12 | 13 | 24
COc1cc(N)c(Cl)cc1C(=O)OCC(=O)c1ccc2c(c1)OCCO2 | 0 | 1 | 55* | 5 | -3 | 1
COC(=O)c1ccccc1NC(=O)CSc1nnc(CNc2ccc(F)cc2)n1CC1CCCO1 (centres undefined) | 6 | 10 | 10 | 9 | 96* | 90*
Cc1ccc(Nc2nc(NCc3ccco3)c3ccccc3n2)cc1 | 60* | 35* | 67* | 9 | 31* | 82*
COc1ccc(Nc2cc(C(=O)NCCCN(CC(C)C)CC(C)C)c3ccccc3n2)cc1 | 21 | 14 | 9 | 3 | 22 | 17
CCc1ccccc1NC(=O)Cn1c(=O)n(CCC(=O)NCC2CCCO2)c(=O)c2cc(OC)c(OC)cc21 (centres undefined) | 16 | 11 | 7 | -3 | -1 | 30*
CCN1CCC2(CN(C(C)=O)CC23CCN(C(=O)c2cccc(Cl)c2)CC3)C1=O (centres undefined) | 3 | 2 | 0 | 1 | -12 | -2
Cc1ccccc1NC(=O)Cn1c(C)ncc(-c2nc(-c3ccccc3)cs2)c1=O | i | -182 | -173 | -10 | -56 | -119
CCOC(=O)c1ccc(Oc2nc(C)nc3sc(C)c(C)c23)cc1 | 3 | -1 | -2 | 3 | -97 | -16
Cc1ccccc1NC1c2ccccc2C(=O)N1c1cccnc1 (centres undefined) | -11 | -2 | -5 | 2 | -5 | -11
O=C(O)c1ccc(Cl)c(NC(=O)C(Sc2cccc(NC(=O)c3cccc(Cl)c3)c2)c2ccccc2)c1 (centres undefined) | -40 | -1 | 4 | 11 | -26 | 15
Cc1ccc(S(=O)(=O)N(C)c2ccc(OCC(=O)Nc3ccccc3)cc2)cc1 | 18 | 8 | 16 | 7 | 0 | 9
O=C(Nc1ccc2c(c1)OCCO2)Nc1ccc2nc3n(c(=O)c2c1)CCCC3 | 4 | -2 | 68* | 2 | 0 | 32*
Cc1cc(F)ccc1NC(=O)C1CCN(c2cnc(N3CCCCC3)nc2)CC1 | -7 | 4 | 33* | -4 | 31* | -12
CCC(=O)N(C1CCOCC1)C1CCN(S(=O)(=O)c2ccc(C)cc2C)CC1 | -3 | -3 | -11 | -2 | -34 | -12
CC(C)[C@H](NC(=O)C1CCN(C(=O)[C@@H](N)Cc2ccccc2)CC1)C(=O)NCc1ccc(F)cc1 | 5 | 2 | -1 | 1 | -105 | -11
O=C(O)c1ccccc1C(=O)Nc1ccc(SC(C(=O)Nc2ccccc2F)c2ccccc2)cc1 (centres undefined) | 19 | -5 | 3 | 9 | 6 | -3
CC(=O)c1sc(NC(=O)c2ccccc2-c2ccc(C(F)(F)F)cc2)nc1C | 38* | 17 | 17 | 1 | -8 | 64*
O=S(=O)(Nc1ccc(O)cc1)c1ccc2oc3ccc(S(=O)(=O)Nc4ccc(O)cc4)cc3c2c1 | 34* | 4 | 23 | 22 | 2 | 54*
Cc1nc2c(c(N3CCOCC3)n1)CN(Cc1cccnc1)CC2 | -431 | -99 | -129 | -6 | -65 | -104
O=C(NC1CCCC1)c1cccn1Cc1noc(-c2ccccc2)n1 | 25 | 9 | 11 | 3 | 32* | 16
O=c1c2cnc3ncnn3c2ccn1CC1CCCO1 (centres undefined) | 3 | 0 | -1 | 2 | 8 | -1
CCn1cc(C(=O)N2CC[C@H]3NC(=O)c4ccccc4OCC/C=C/C[C@H]3C2)cn1 | 6 | 0 | -3 | 1 | -5 | -4
COc1ccc(-c2nc3nc(C)c(Cc4ccccc4)c(=O)n3[nH]2)cc1 | 51* | 4 | 19 | 7 | 7 | 74*
Clc1cccc(-c2nnc(CN3CCN(c4ccccc4)CC3)o2)c1 | -5 | 0 | 0 | 0 | -19 | -6
Cc1c(C(=O)NCC2CCCO2)nnn1-c1cccc(Cl)c1 (centres undefined) | -9 | -5 | -10 | -1 | 1 | -23
